Measured values reported in the supplement of paper PMC10105736.

What was measured:
Assay in all cases: MAPPIT interaction score (arbitrary units); higher = stronger binary interaction signal, active = hit call of the paper;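 active = MAPPIT score above the 99th percentile of random reference set scores in the same batch; inactive = at or below it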
CG12863 = conditions: MAPPIT configuration: N-N; pair source set: Curagen_high_conf
CG12607 = conditions: MAPPIT configuration: N-N; pair source set: Curagen_high_conf
CG17612 = conditions: MAPPIT configuration: N-C; pair source set: screen_4
CG30195 = conditions: MAPPIT configuration: N-N; pair source set: DPIM
Cp190 = conditions: MAPPIT configuration: N-C; pair source set: Lit-BM-16
Cpr72Ea = conditions: MAPPIT configuration: N-N; pair source set: Lit-BS-16
Trl = conditions: MAPPIT configuration: N-N; pair source set: Finley_Y2H
Ubc6 = molecular target: Ubc6
Zasp52 = conditions: MAPPIT configuration: N-N
fl(2)d = conditions: MAPPIT configuration: N-N; pair source set: screen_2
su(Hw) = conditions: pair source set: Lit-BM-16
CG1246 = conditions: MAPPIT configuration: N-N; pair source set: DPIM
CG12470 = conditions: MAPPIT configuration: N-N; pair source set: Finley_Y2H
CG12576 = conditions: MAPPIT configuration: N-C; pair source set: screen_4
CG13887 = conditions: MAPPIT configuration: N-C; pair source set: screen_3
CG6845 = conditions: MAPPIT configuration: N-C; pair source set: screen_4
Tim17b2 = conditions: MAPPIT configuration: N-C; pair source set: screen_4
CG12768 = conditions: MAPPIT configuration: N-N; pair source set: Curagen_low_conf
CG8281 = conditions: MAPPIT configuration: N-N; pair source set: screen_1

Measured: MAPPIT interaction score
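Further: HEK293T cells with Epo stimulation, STAT-responsive firefly luciferase reporter, fold induction versus unstimulated cells divided by the larger fold induction of two negative controls lacking either bait or prey.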

B1: Rab26 (protein)
chain: MASTAVGLGGGEGDPGAGGPPAGSAHPDDASSMSDDVFEDAETTQARIEELRRRPFGDGSYNPPAAPASVSASITTTTTQQQQQHHNPSHHHQSSHHQPSHHHHHHHHSQLSLTGSHHYHDDAIMAPVQRSATGYPGYRPSREAMQMYAYGTDDYDDDYNDGWRSYRYDEVDMHPAPSNAHQQPFDDTVNHKTILLGDSGVGKTSFLVKYNTGEFRLGSFSATVGIALTNKVVVVDGTRVKLQIWDTAGQERFRSVTHAYYRDAHALLLLYDVTNKTTYDNIRAWLGEIREYAQEDVVIVLIGNKADCSGSERQVKREDGERLGREHNVPFMETSAKTGLNVELSFTAVARQLKSRGYEHGDDGKFNVHDFVRDNTKARSVCAQCRNM
inactive: CG12863 1.43

B2: mod(mdg4) (protein)
chain: MADDEQFSLCWNNFNTNLSAGFHESLCRGDLVDVSLAAEGQIVKAHRLVLSVCSPFFRKMFTQMPSNTHAIVFLNNVSHSALKDLIQFMYCGEVNVKQDALPAFISTAESLQIKGLTDNDPAPQPPQESSPPPAAPHVQQQQIPAQRVQRQQPRASARYKIETVDDGLGDEKQSTTQIVIQTTAAPQATIVQQQQPQQAAQQIQSQQLQTGTTTTATLVSTNKRSAQRSSLTPASSSAGVKRSKTSTSANVMDPLDSTTETGATTTAQLVPQQITVQTSVVSAAEAKLHQQSPQQVRQEEAEYIDLPMELPTKSEPDYSEDHGDAAGDAEGTYVEDDTYGDMRYDDSYFTENEDAGNQTAANTSGGGVTATTSKAVVKQQSQNYSESSFVDTSGDQGNTEAQAATSASATKIPPRKRGRPKTKVEDQTPKPKLLEKLQAATLNEEASEPAVYASTTKGGVKLIFNGHLFKFSFRKADYSVFQCCYREHGEECKVRVVCDQKRVFPYEGEHVHFMQASDKSCLPSQFMPGESGVISSLSPSKELLMKNTTKLEEADDKEDEDFEEFEIQEIDEIELDEPEKTPAKEEEVDPNDFREKIKRRLQKALQNKKK
active: CG17612 4.86 | CG30195 2.59 | Ubc6; MAPPIT configuration: N-C, pair source set: screen_3 3.96 | Ubc6; MAPPIT configuration: N-N, pair source set: screen_2 5.53
inactive: CG12607 0.232 | Cp190 1.09 | Cpr72Ea -2.84 | Trl -0.456 | Zasp52; pair source set: Curagen_low_conf 0.192 | Zasp52; pair source set: Lit-BS-16 -0.533 | fl(2)d -0.311 | su(Hw); MAPPIT configuration: N-C 0.885 | su(Hw); MAPPIT configuration: N-N 0.105

B3: Vha68-2 (protein)
chain: MSNLKRFDDEERESKYGRVFAVSGPVVTAEAMSGSAMYELVRVGYYELVGEIIRLEGDMATIQVYEETSGVTVGDPVLRTGKPLSVELGPGIMGSIFDGIQRPLKDINELTESIYIPKGVNVPSLSRVASWEFNPLNVKVGSHITGGDLYGLVHENTLVKHKMIVNPRAKGTVRYIAPSGNYKVDDVVLETEFDGEITKHTMLQVWPVRQPRPVTEKLPANHPLLTGQRVLDSLFPCVQGGTTAIPGAFGCGKTVISQALSKYSNSDVIIYVGCGERGNEMSEVLRDFPELSVEIDGVTESIMKRTALVANTSNMPVAAREASIYTGITLSEYFRDMGYNVSMMADSTSRWAEALREISGRLAEMPADSGYPAYLGARLASFYERAGRVKCLGNPEREGSVSIVGAVSPPGGDFSDPVTSATLGIVQVFWGLDKKLAQRKHFPSINWLISYSKYMRALDDFYDKNFPEFVPLRTKVKEILQEEEDLSEIVQLVGKASLAETDKITLEVAKLLKDDFLQQNSYSSYDRFCPFYKTVGMLRNIIDFYDMARHSVESTAQSENKITWNVIREAMGNIMYQLSSMKFKDPVKDGEAKIKADFEQLHEDLQQAFRNLED
inactive: CG1246 -0.102

B4: SNRPG (protein)
chain: MSKAHPPEVKKYMDKRMMLKLNGGRAVTGILRGFDPFMNVVLDDTVEECKDNTKNNIGMVVIRGNSIVMVEALDRV
inactive: CG12470 2.32

B5: Tsf2 (protein)
chain: MASSLVFVALVGALCFTLANAQHHYDEHKTTRMVWCTKSQAEQYKCQNLTVAIERDRALFDEVFLNLTCFMAYSADECIHHIDREKAHITTLDAGDVFTAGRYNSLIPIMQEKLEGGFADYQSVAVIKKGSLPDLNNLRDMRNKRVCFPWVGSLAGWIVPIHTLQREGGMEVVDCNNQVKTAASYFNNSCAVYSLSDKHNPIGDNSDKLCTLCTGKIPGGRCSSADPYFGYEGAFKCLLEKGDVAFLRHSTVNEMLQTTEFKNIAPDTFELLCRDGRRASINDYRQCNWGQVPADAIVTSSARSFSDRKQYQQFLKRIAELYSDGTRDDQSRQGGQSFNSRNNINDQNAYGQFDNNDPYRTQNQYDQYRSERLDSSFAEERNQQDGTNTSILYEKFRIFESKRYGKPNLLFQDSSRALTVIPEDDQSFTKYLGPAINFIYGIRECPVPAMTLCVTSENELDKCIKMRTALKAHLLKPELICKKMHSHINCMQFIEAGKADISVFDAGDVYTGGLNYDLVPFMSEVYNLGEPEYYVVAVAKEDDPDTELTYLKGKNTCHTGINTAAGWTYPMALFISNGWIRPYGCDSVRAAAEYFTKSCVPGAISNEYNTGVPYDSMCDLCHGTSYRYCRRDASEEYYGHTGAFRCLVEGGGHVAFMKHTTVMESTGGKRKEWWARNALNDDFELLCTDGTRAEIQDYKRCNLGKVKANAVVTRGGVNYNETQMNAYINLLTYAQQLYGRKEVDAFSFSMFSSPIGHYDLIFQDATRQLQVIPPNKRRYDAYLGSDFMRARRITDCYAGASQLALSVGLLLVGSLVAML
inactive: CG12576 0.0626 | CG13887 -0.181 | CG6845 0.127 | Tim17b2 0.851

B6: dod (protein)
chain: MPDAEQLPDGWEKRTSRSTGMSYYLNMYTKESQWDQPTEPAKKAGGGSAGGGDAPDEVHCLHLLVKHKGSRRPSSWREANITRTKEEAQLLLEVYRNKIVQQEATFDELARSYSDCSSAKRGGDLGKFGRGQMQAAFEDAAFKLNVNQLSGIVDSDSGLHIILRKA
inactive: CG12768 0.142 | CG8281 -0.114
